Assay outcomes as filed in PubChem.
Efflux pump inh – inhibitors of Candida antifungal efflux pumps expressed in yeast; S. cerevisiae Candida pump triplex, Nile Red efflux; actives 0.44% (n = 330,000); AID 485275; inhibition, % at 10 µM;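 active means plate passing quality check with inhibition over a set limit, or well fluorescence over plate mean plus 4 SD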;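 further: Nile Red retained in pooled yeast measured as flow cytometry median fluorescence; 0% = buffer negative control and 100% = Enniatin B positive control; higher means more Nile Red kept so more efflux inhibition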
Rce1 inhib – blocks yeast Ras-converting enzyme. yeast membranes, quenched prenylated peptide cleavage fluorescence. calls only. actives 0.27% (n = 290,000);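 active means fall in fluorescence gain of 50% or more versus controls, with final raw signal at or below 3038400; inconclusive means same 50% fall but final raw signal above 3038400; inactive means fall in fluorescence gain under 50%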;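 further: plate controls were neutral control wells for no effect and wells lacking membranes for full effect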
GRK2 aptamer HTS – inhibitors of human GRK2 displacing RNA aptamer. P25098. bead flow cytometry, FAM-aptamer displacement from GRK2. inhibition of aptamer binding, % at 10 µM. actives 0.59% (n = 330,000). AID 488847;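 active means inhibition of aptamer binding above 40%, roughly 3 SD of noise, on plates passing a quality check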;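 further: median bead fluorescence of bound FAM aptamer so fluorescent compounds give negative values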
HDAC3 inh – blocks human histone deacetylase 3. O15379. recombinant HDAC3, fluorogenic peptide/trypsin coupled, fluorescence. inhibition, % at 8.3 µM. actives 0.15% (n = 320,000); in the data active means inhibition above about 26%, passing the limit was not always enough; inconclusive means no clear call, values can overlap the other calls
Rtt109 HAT inh – blocks Candida albicans Rtt109/Vps75 acetyltransferase activity; Q5AAJ8; purified Rtt109/Vps75, ThioGlo CoA-SH fluorescence, 4 h; inhibition, % at 34.9 µM; actives 0.16% (n = 330,000);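 active means inhibition of at least 50% in every replicate; inconclusive means best replicate reaches 50% inhibition but some replicates fall short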
Target sequence (Q5AAJ8 whole entry, looked up): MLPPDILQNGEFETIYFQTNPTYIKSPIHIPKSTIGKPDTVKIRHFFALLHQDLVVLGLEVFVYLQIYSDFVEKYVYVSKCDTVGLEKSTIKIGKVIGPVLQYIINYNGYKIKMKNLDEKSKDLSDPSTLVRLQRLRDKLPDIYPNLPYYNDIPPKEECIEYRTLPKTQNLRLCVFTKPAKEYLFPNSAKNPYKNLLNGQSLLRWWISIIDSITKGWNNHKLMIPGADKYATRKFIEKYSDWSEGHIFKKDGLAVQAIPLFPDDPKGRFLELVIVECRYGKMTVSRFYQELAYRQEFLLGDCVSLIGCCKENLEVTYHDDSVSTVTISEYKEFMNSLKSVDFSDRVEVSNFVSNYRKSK
ALR inh – blocks human ALR sulfhydryl oxidase activity; actives 3.8% (n = 290,000); AID 485317; purified ALR, DTT oxidation, H2O2 HRP-luminol luminescence; inhibition, % (concentration not given with the values); P55789;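 active means mean replicate inhibition above about 79%, with every replicate also reaching it, limit read from the data; inconclusive means only one of the two criteria met; inactive means mean below limit and not every replicate reaching it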
* = called active by the depositor; i = inactive; u = inconclusive; x = no result given. Shown are actives, neighbours in structure and some others; about 4.5% of the full set was active somewhere.

SMILES	Efflux pump inh	Rce1 inhib	GRK2 aptamer HTS	HDAC3 inh	Rtt109 HAT inh	ALR inh
O=C1CC/C=C\C[C@@H](CC(=O)N(CCO)Cc2ccccc2)C(=O)N[C@H](Cc2c[nH]c3ccccc23)CO1	0	x	0	-5	8	4
CCOc1ccc(NC2c3ccccc3C(=O)N2Cc2ccco2)cc1 (centres undefined)	0	i	12	10	-3	98*
O=C(CSc1nc2ccccc2o1)N/N=C/c1ccccc1	0	i	1	u	9	-3
CC(=O)N1CCN(c2ccc(Nc3ncnc4c3oc3ccccc34)cc2)CC1	0	i	3	6	7	99*
O=C(Nc1ccc2c(c1)nc1n2CCOC1)c1ccco1	0	i	0	1	6	x
C/C(=N\Nc1ccccc1)c1c(O)cc(C)oc1=O	0	i	0	-2	0	99*
COc1ccc(C(=O)n2nc(-c3ccc(OC)cc3)nc2N)cc1	1	i	x	59*	-5	-1
COc1cc(CC2COC(c3ccc(O)c(OC)c3)C2COC(C)=O)ccc1O (centres undefined)	0	x	3	3	-3	82*
CCOC(=O)CNC(=O)C1CCN(S(=O)(=O)c2ccc(-c3nn[nH]n3)cc2)CC1	0	x	0	-7	-2	2
CC(=O)Nc1cccc(NC(=O)CSc2ncc(-c3ccccc3)[nH]2)c1	0	i	4	-4	4	99*
O=C(CCc1ccccc1)NNC(=S)NC(=O)c1ccc(Cl)cc1	0	i	0	6	x	99*
Cc1ccc2nc(C)c(C)nc2c1N	0	i	0	-1	4	2
C[C@H](CO)N1C[C@H](C)[C@@H](CN(C)Cc2ccncc2)Oc2c(NS(=O)(=O)c3ccc(F)cc3)cccc2C1=O	0	x	0	2	3	x
COc1cc(/C=C(\C#N)C(=O)NCc2cccs2)ccc1O	0	i	4	14	10	99*
CC(NC(=O)Nc1ccc(O)cc1)(C(F)(F)F)C(F)(F)F	0	i	3	8	-18	98*
CC1(C)Cc2c(c(=S)nc(-c3ccccc3)n2CCN2CCOCC2)CO1	0	i	1	11	-3	97*
COC(=O)c1ccc(NC(=O)C2CCCN2C(=O)OCc2ccccc2)cc1 (centres undefined)	0	i	1	-3	-6	10
COc1ccc(N2CCN(C(CNC(=O)C(=O)NCCCn3ccnc3)c3ccco3)CC2)cc1 (centres undefined)	0	i	0	-1	-4	83*
COC(=O)c1cc(C)nc2c1c(C)nn2-c1ccccc1	0	x	0	-13	-27	4
COc1ccc(C2CC(=O)N3CN(Cc4ccco4)CSC3=C2C#N)cc1 (centres undefined)	0	i	0	37*	5	-12
CCN(CC)C(=O)CSc1nc(O)c(Cc2ccc(OC)cc2)c(=O)[nH]1	0	i	1	-3	-11	98*
O=C1C2C3C=CC(C3)C2C(=O)N1Nc1c(Cl)cc(Cl)cc1Cl (centres undefined)	0	i	3	-2	1	0
N=C1/C(=C/c2ccc(OC(=O)c3ccco3)cc2)C(=O)N=C2SC=CN12	0	i	3	u	0	98*
CC1CCCC(NC(=O)CCC(=O)N2CCOc3ccccc32)C1C (centres undefined)	0	i	0	2	12	-2
Cc1ccc(S(=O)(=O)N2CCOCC2)cc1C(=O)OCC(=O)c1c(N)n(C)c(=O)n(C)c1=O	0	x	9	-2	-14	x
SMILES	Efflux pump inh	Rce1 inhib	GRK2 aptamer HTS	HDAC3 inh	Rtt109 HAT inh	ALR inh
COC(=O)c1ccc(C(NC(=O)c2cccnc2)NC(=O)c2cccnc2)cc1	0	i	1	8	-8	-5
COc1ccc(N2C(=O)CC(Nc3ccc(N4CCOCC4)cc3)C2=O)c(OC)c1 (centres undefined)	0	i	0	-6	5	98*
N#CC1=C(N)Oc2cc(N)ccc2C1c1ccc(F)cc1 (centres undefined)	0	i	1	-1	5	98*
Cc1ccc(C)c(NC(=O)CSc2nnc(C3CCCCC3)o2)c1	1	i	1	0	-17	0
Cc1cc(C(=O)CN2CCN(CC(=O)Nc3cccc(F)c3)CC2)c(C)n1C1CC1	0	x	1	1	4	15
Cc1cc(/C=C(/C#N)C(=O)O)c(C)n1-c1cccc2ccccc12	0	i	5	-7	1	96*
CC(C)(C)OC(=O)C[C@@H]1C/C=C\C[C@H](CC(=O)NCCO)C(=O)N2CCC[C@@H]2COC1=O	0	x	0	-11	0	-11
Cc1nc(C)c(-c2csc(Nc3ccc(O)c(C(=O)O)c3)n2)s1	0	i	0	-5	14	89*
Cn1c(N)c(C(=O)Nc2c(Cl)cccc2Cl)sc1=S	0	i	1	x	4	99*
